Source: publication PMC4336329 (PLoS ONE, 2015)
The campaign covered roughly 310,000 compounds. About 14,000 (4.5%) showed an effect of 50% or more. Effects have a minus sign here. Shown is part of a subset that was picked to be rich in strong results.

Target: human ether-à-go-go-related gene (hERG) potassium channel (human, UniProt Q12809)
Assay: primary screen, population patch clamp on CHO cells stably expressing hERG; higher = less effect of the substance
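Note: peak tail current of the secondary pulse compared with the same well before compound.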

Chain of human ether-à-go-go-related gene (hERG) potassium channel (Q12809 whole entry, looked up): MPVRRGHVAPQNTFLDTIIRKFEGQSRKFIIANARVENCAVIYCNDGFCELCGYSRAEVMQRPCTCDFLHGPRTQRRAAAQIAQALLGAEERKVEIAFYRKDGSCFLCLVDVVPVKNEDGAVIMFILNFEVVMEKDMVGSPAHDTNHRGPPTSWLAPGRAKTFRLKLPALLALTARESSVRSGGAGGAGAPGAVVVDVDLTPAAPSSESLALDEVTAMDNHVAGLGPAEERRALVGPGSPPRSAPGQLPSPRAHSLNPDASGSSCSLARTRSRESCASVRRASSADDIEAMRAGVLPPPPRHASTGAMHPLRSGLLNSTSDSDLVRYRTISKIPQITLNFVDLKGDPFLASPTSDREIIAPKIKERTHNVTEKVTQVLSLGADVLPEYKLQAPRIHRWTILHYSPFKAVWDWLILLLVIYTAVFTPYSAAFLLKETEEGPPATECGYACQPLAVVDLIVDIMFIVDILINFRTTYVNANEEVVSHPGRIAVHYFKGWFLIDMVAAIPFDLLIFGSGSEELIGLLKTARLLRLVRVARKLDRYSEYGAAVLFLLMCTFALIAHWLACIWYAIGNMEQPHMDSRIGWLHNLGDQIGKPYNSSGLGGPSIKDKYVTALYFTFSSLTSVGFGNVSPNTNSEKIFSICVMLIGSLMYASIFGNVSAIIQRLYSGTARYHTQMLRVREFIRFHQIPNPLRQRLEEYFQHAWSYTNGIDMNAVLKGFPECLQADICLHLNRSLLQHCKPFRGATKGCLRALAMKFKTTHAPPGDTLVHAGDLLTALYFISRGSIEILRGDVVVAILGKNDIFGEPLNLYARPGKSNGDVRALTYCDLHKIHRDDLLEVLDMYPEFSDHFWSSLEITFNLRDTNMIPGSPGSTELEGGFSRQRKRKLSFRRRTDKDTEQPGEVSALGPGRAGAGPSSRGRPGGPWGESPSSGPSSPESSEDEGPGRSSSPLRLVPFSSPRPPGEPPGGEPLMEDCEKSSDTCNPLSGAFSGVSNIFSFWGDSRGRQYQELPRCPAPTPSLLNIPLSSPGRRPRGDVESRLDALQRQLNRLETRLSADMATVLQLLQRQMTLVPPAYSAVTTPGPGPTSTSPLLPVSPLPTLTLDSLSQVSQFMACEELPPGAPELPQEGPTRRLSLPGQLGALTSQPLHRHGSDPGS

Going from `CCCCCn1c(=O)c(C(=O)OCC)c(O)c2ccccc21` to `CCCCn1c(=O)c(C(=O)OCC)c(O)c2ccccc21`, the “hERG current change (%, negative = inhibition) at 10uM” value rises from -64% to 2.18%.

Going from `CCCCCCCCn1c(=O)c(C(=O)OCC)c(O)c2ccccc21` to `CCCCCCCCn1c(=O)c(C(=O)OC)c(N)c2ccccc21`, the “hERG current change (%, negative = inhibition) at 10uM” value falls from 14.5% to 3.02%.

Compared with `CCCCCn1c(=O)c(C(=O)OCC)c(Cl)c2ccccc21`, `CCCCCCCn1c(=O)c(C(=O)OC)c(N)c2ccccc21` is higher in “hERG current change (%, negative = inhibition) at 10uM” value: -73.8% for the first, -9% for the second.

Going from `CCC1CCCCN1CCCNC(=O)CSc1nc2nc(C)c(Cc3ccc(C)cc3)c(C)n2n1` (stereo not shown) to `Cc1ccc(-c2noc(CCC(=O)NCC3CCN(Cc4cccc(C)c4)CC3)n2)cc1`, the “hERG current change (%, negative = inhibition) at 10uM” value falls from -47.8% to -63.8%.

First: NS(=O)(=O)c1ccc(NC(=O)COC(=O)CCC2CCCCC2)cc1
Second: CC(C)(C)NC(=O)NC(=O)CSc1ccc(S(=O)(=O)N2CCCCC2)cn1
The “hERG current change (%, negative = inhibition) at 10uM” value of the first is higher: -5.65% for the first, -13.5% for the second.

Going from `Cc1ccc(C(=O)NCCN2CCNC2=O)cc1` to `COc1ccc(C(=O)NCCCNC(=O)c2ccccn2)cc1`, the “hERG current change (%, negative = inhibition) at 10uM” value falls from 12.9% to 10.8%.

Going from `O=C(Nc1ccc2c(c1)OCO2)C(=O)c1c[nH]c2ccccc12` to `Cc1cc(C(=O)Nc2cccc3ccccc23)c(C)o1`, the “hERG current change (%, negative = inhibition) at 10uM” value falls from 22.3% to 4.69%.

Compared with `CCCn1c(SCC(=O)NC2CCCCC2)nnc1-c1ccncc1`, `Cc1nnc(SCC(N)=O)n1CC1CCCO1` (stereo not shown) is lower in “hERG current change (%, negative = inhibition) at 10uM” value: 4.24% for the first, 3.55% for the second.

Compared with `C=CCOc1ccc(CN(C)c2ccc(S(=O)(=O)N3CCN(C)CC3)cc2[N+](=O)[O-])cc1`, `CN1CCN(S(=O)(=O)c2ccc(N(C)Cc3ccc(OC(F)F)cc3)c([N+](=O)[O-])c2)CC1` is lower in “hERG current change (%, negative = inhibition) at 10uM” value: 6.82% for the first, -60.8% for the second.

Going from `CN1CCN(S(=O)(=O)c2ccc(N(C)Cc3ccc(C(F)(F)F)cc3)c([N+](=O)[O-])c2)CC1` to `CN1CCN(S(=O)(=O)c2ccc(Nc3ccc(F)cc3)c([N+](=O)[O-])c2)CC1`, the “hERG current change (%, negative = inhibition) at 10uM” value falls from -5.45% to -51.3%.

Going from `CN1CCN(S(=O)(=O)c2ccc(Nc3cccc(Cl)c3)c([N+](=O)[O-])c2)CC1` to `COc1cc(Nc2ccc(S(=O)(=O)N3CCN(C)CC3)cc2[N+](=O)[O-])cc(OC)c1`, the “hERG current change (%, negative = inhibition) at 10uM” value falls from -20.7% to -28.6%.

First: NC(=O)c1ccsc1NC(=O)c1coc2ccccc2c1=O
Second: Cc1oc(CC(C)C)cc1C(=O)Nc1cccc2ccccc12
The “hERG current change (%, negative = inhibition) at 10uM” value of the first is higher: -2.56% for the first, -58.8% for the second.

Compared with `COc1ccc(-c2nn3c(-c4ccccn4)nnc3s2)cc1OC`, `COc1ccc(OC)c(Nc2nc(NCc3ccco3)c3ccccc3n2)c1.Cl` is lower in “hERG current change (%, negative = inhibition) at 10uM” value: 10.6% for the first, -12.2% for the second.

Going from `CCOC(=O)c1sc(SCC(=O)Nc2ccc(N(C)C)cc2)nc1N` to `N#CCC(=O)Nc1ccc(C(=O)OCC(=O)Nc2ccccc2-c2ccccc2)cc1`, the “hERG current change (%, negative = inhibition) at 10uM” value rises from -13% to 9.2%.

Going from `S=C(NCCc1cnc[nH]1)NC1CCCC1` to `O=C(NC1CC1)c1ccc(F)cc1Cl`, the “hERG current change (%, negative = inhibition) at 10uM” value falls from 23.2% to 21%.

Going from `CCOC(=O)Cc1nc2cc(Cl)ccc2o1` to `CCOc1ccccc1NC(=O)c1cc(CC(C)C)oc1C`, the “hERG current change (%, negative = inhibition) at 10uM” value falls from 10.7% to -0.536%.

Compared with `N#Cc1ccsc1NC(=O)c1ccccn1`, `Cn1cnnc1SC(C(=O)Nc1cc(Cl)cc(Cl)c1)c1ccccc1` (stereo not shown) is higher in “hERG current change (%, negative = inhibition) at 10uM” value: -4.67% for the first, 20.9% for the second.

Going from `CCOc1ccc(OCCC(=O)N2CCc3cc(OC)c(OC)cc3C2)cc1` to `COc1cccc(C(=O)NC2CCCN(C3Cc4ccccc4C3)C2)c1OC` (stereo not shown), the “hERG current change (%, negative = inhibition) at 10uM” value falls from -20.6% to -41.7%.

Compared with `CC#CC(=O)NC1CCCN(C2Cc3ccccc3C2)C1` (stereo not shown), `CSCC(=O)NC1CCCN(C2Cc3ccccc3C2)C1` (stereo not shown) is higher in “hERG current change (%, negative = inhibition) at 10uM” value: -18.7% for the first, -5.38% for the second.

Going from `C#Cc1cccc(C(=O)NC2CCCN(C3Cc4ccccc4C3)C2)c1` (stereo not shown) to `O=C(NC1CCCN(C2Cc3ccccc3C2)C1)c1ccc(F)cc1Cl` (stereo not shown), the “hERG current change (%, negative = inhibition) at 10uM” value falls from -64.4% to -71.1%.

First: Cc1cc(C(=O)CSc2nc3ccccc3[nH]2)c(C)n1CC1CCCO1 (stereo not shown)
Second: Cc1cccc(C)c1OCc1cc(C(=O)N2CCN3CCCC3C2)no1 (stereo not shown)
The “hERG current change (%, negative = inhibition) at 10uM” value of the first is higher: -12.5% for the first, -19.5% for the second.

First: Cc1cccc(C)c1OCc1cc(C(=O)N2CCN(C3CCCC3)CC2)no1
Second: O=C(c1cc(COc2c(F)cccc2F)on1)N1CCN(C2CCCCC2)CC1
The “hERG current change (%, negative = inhibition) at 10uM” value of the first is lower: -67.9% for the first, -52% for the second.

Going from `Cc1cccc(C)c1OCc1cc(C(=O)N2CCCCCCC2)no1` to `O=C(c1cc(COc2c(F)cccc2F)on1)N1CCCCCC1`, the “hERG current change (%, negative = inhibition) at 10uM” value rises from -0.442% to 4.46%.

Compared with `CC(=O)N1CCCN(C(=O)c2cc(COc3c(F)cccc3F)on2)CC1`, `COc1ccc(-c2noc(CCC(=O)NCC3CCN(Cc4cccc(C)c4)CC3)n2)cc1` is lower in “hERG current change (%, negative = inhibition) at 10uM” value: 6.58% for the first, -60.3% for the second.

First: CN(C)Cc1c(-c2ccc(Cl)cc2)nc2ccccn12
Second: COc1ccc(-c2noc(CCC(=O)NC3CCN(Cc4ccccc4)CC3)n2)cc1
The “hERG current change (%, negative = inhibition) at 10uM” value of the first is higher: 0.0702% for the first, -45.7% for the second.

First: CC(C)(C)c1ccc(C(=O)NCCCNC(=O)c2cccnc2)cc1
Second: COc1ccccc1NC(=S)NC(=O)C(C)(C)C
The “hERG current change (%, negative = inhibition) at 10uM” value of the first is higher: 11.7% for the first, -9.31% for the second.

First: CCN(C(=O)[C@@H]1CCCN1C(=O)c1cccs1)c1nc2cc(Cl)ccc2s1
Second: Cc1ccc2nc(-c3ccc(N4C(=O)CC(N5CCN(CCO)CC5)C4=O)cc3)sc2c1 (stereo not shown)
The “hERG current change (%, negative = inhibition) at 10uM” value of the first is lower: -36% for the first, -3.5% for the second.

Going from `Cc1ccc(-c2noc(CCC(=O)NCCN3CCN(Cc4ccccc4)CC3)n2)cc1` to `COc1ccc(-c2noc(CCC(=O)NCCc3cccc(C)c3)n2)cc1`, the “hERG current change (%, negative = inhibition) at 10uM” value rises from -49% to -0.562%.

Going from `Cc1ccc(-c2noc(CCC(=O)NCC3CCCO3)n2)cc1` (stereo not shown) to `CCc1nc(SCc2ccccc2C)n[nH]1`, the “hERG current change (%, negative = inhibition) at 10uM” value rises from 2% to 26.9%.
